Laboratory results reported in PubChem BioAssay AID1159580 (chemical genetic matrix, 2015).
Among all 5,500 compounds or so, about 2,000 (36%) were called active. Inconclusive results (about 18%) are left out. Rule as the data show it: active = normalized growth mostly below about 0.91 (no sharp cut-off); inconclusive = no clear call, values can overlap the other calls; inactive = mostly above about 0.92. The list shows a part of the results.

Assay: chemical genetic growth profiling, strain panel (AID 1159580);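 also: tested at 20 µM; growth read once vehicle control cultures reached saturation at 30 °C; 1 = growth at the plate median or of vehicle wells; lower values mean less growth of the strain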
Conditions: S. cerevisiae deletion strains, growth OD

Measured: normalized growth

CC12CCC(=O)C=C1CCc1ccccc12 (configuration not stated)
active: locus YER155C, strain BEM2 (second series), hits give low values 0.849 | locus YLR357W, strain rsc2, hits give low values 0.844
inactive: locus YAL021C, strain ccr4, hits give low values 0.992 | locus YAL026C, strain drs2, hits give low values 0.985 | locus YAL030W, strain snc1, hits give low values 0.984 | locus YBL061C, strain skt5, hits give low values 0.981 | locus YBR009C, strain hhf1, hits give low values 0.985 | locus YBR023C, strain chs3, hits give low values 0.979 | locus YBR171W, strain sec66, hits give low values 0.972 | locus YBR231C, strain swc5, hits give low values 0.985 | locus YBR279W, strain paf1, hits give low values 0.985 | locus YCL011C, strain gbp2, hits give low values 0.997 | locus YCL016C, strain dcc1, hits give low values 0.978 | locus YCL061C, strain MRC1, hits give low values 0.977 | locus YCL069W, strain vba3, hits give low values 0.986 | locus YCR088W, strain abp1, hits give low values 0.966 | locus YDL005C, strain med2, hits give low values 0.985 | locus YDL040C, strain nat1, hits give low values 0.967 | locus YDR001C, strain nth1, hits give low values 0.967 | locus YDR069C, strain doa4, hits give low values 0.984 | locus YDR137W, strain rgp1, hits give low values 1.05 | locus YDR159W, strain sac3, hits give low values 0.955 | locus YDR195W, strain ref2 0.947 | locus YDR297W, strain sur2, hits give low values 0.978 | locus YDR334W, strain swr1, hits give low values 0.959 | locus YDR335W, strain msn5, hits give low values 0.978 | locus YDR392W, strain spt3, hits give low values 0.825 | locus YEL003W, strain gim4, hits give low values 0.981 | locus YEL037C, strain rad23, hits give low values 0.972 | locus YEL061C, strain CIN8 (second series), hits give low values 0.966 | locus YER015W, strain faa2, hits give low values 0.986 | locus YER016W, strain bim1, hits give low values 0.972 | locus YER111C, strain swi4, hits give low values 0.972 | locus YFR010W, strain ubp6, hits give low values 0.99 | locus YGL167C, strain pmr1, hits give low values 0.97 | locus YGL173C, strain kem1, hits give low values 0.985 | locus YGL227W, strain vid30, hits give low values 0.979 | locus YGL240W, strain doc1, hits give low values 0.925 | locus YGL253W, strain hxk2, hits give low values 0.98 | locus YHR013C, strain ard1, hits give low values 0.941 | locus YHR027C, strain rpn1, hits give low values 0.994 | locus YHR142W, strain chs7, hits give low values 0.978 | locus YJL092W, strain hpr5, hits give low values 0.974 | locus YJL095W, strain BCK1 (second series), hits give low values 0.994 | locus YJL115W, strain asf1, hits give low values 0.977 | locus YJL129C, strain trk1, hits give low values 0.964 | locus YJL154C, strain vps35, hits give low values 0.972 | locus YJL164C, strain tpk1, hits give low values 0.984 | locus YJL166W, strain qcr8, hits give low values 0.977 | locus YJL187C, strain SWE1, hits give low values 0.982 | locus YKL160W, strain elf1, hits give low values 1 | locus YKR026C, strain gcn3, hits give low values 0.951 | locus YKR091W, strain srl3, hits give low values 0.971 | locus YLL001W, strain dnm1, hits give low values 0.968 | locus YLL026W, hits give low values 0.979 | locus YLL041C, strain sdh2, hits give low values 0.973 | locus YLR027C, strain aat2, hits give low values 0.99 | locus YLR221C, strain rsa3, hits give low values 1.01 | locus YLR258W, strain gsy2, hits give low values 0.992 | locus YLR262C, strain YPT6 (second series), hits give low values 1.07 | locus YLR320W, strain mms22, hits give low values 0.973 | locus YLR342W, strain FKS1, hits give low values 0.977 | locus YLR370C, strain arc18, hits give low values 0.984 | locus YLR384C, strain iki3, hits give low values 0.972 | locus YML120C, strain ndi1, hits give low values 0.984 | locus YMR058W, strain fet3, hits give low values 0.982 | locus YMR125W, strain sto1, hits give low values 0.969 | locus YMR129W, hits give low values 0.983 | locus YMR205C, strain PFK2, hits give low values 0.985 | locus YMR231W, strain pep5, hits give low values 0.977 | locus YNL071W, strain lat1, hits give low values 0.978 | locus YNL209W, strain ssb2, hits give low values 0.989 | locus YNL248C, strain rpa49, hits give low values 0.951 | locus YNL322C, strain KRE1 (second series), hits give low values 0.962 | locus YNR049C, strain mso1, hits give low values 0.98 | locus YOR001W, strain rrp6, hits give low values 0.994 | locus YOR070C, strain gyp1, hits give low values 0.992 | locus YOR080W, strain dia2, hits give low values 0.974 | locus YOR083W, strain WHI5, hits give low values 1 | locus YOR106W, strain vam3, hits give low values 1 | locus YOR265W, strain rbl2, hits give low values 0.984 | locus YOR270C, strain vph1, hits give low values 0.931 | locus YOR290C, strain snf2, hits give low values 0.933 | locus YPL051W, strain arl3, hits give low values 0.994 | locus YPL078C, strain atp4, hits give low values 0.977 | locus YPL106C, strain sse1, hits give low values 0.973 | locus YPL240C, strain hsp82, hits give low values 0.985

C[C@]12CCC(=O)C=C1CCc1ccc(O)cc12
inactive: locus YBR021W, strain FUR4, hits give low values 1.03 | locus YBR229C, strain ROT2, hits give low values 1 | locus YCL029C, strain bik1, hits give low values 0.992 | locus YDL035C, strain GPR1, hits give low values 1.04 | locus YDL074C, strain BRE1, hits give low values 1.04 | locus YDL101C, strain DUN1, hits give low values 1.01 | locus YDL134C, strain PPH21, hits give low values 1 | locus YDL185W, strain tfp1, hits give low values 0.992 | locus YDL192W, strain arf1, hits give low values 0.998 | locus YDR101C, strain arx1, hits give low values 0.984 | locus YDR150W, strain NUM1, hits give low values 1 | locus YDR162C, strain NBP2, hits give low values 1.01 | locus YDR318W, strain mcm21, hits give low values 0.986 | locus YDR388W, hits give low values 0.991 | locus YDR502C, strain sam2, hits give low values 0.968 | locus YEL061C, strain CIN8, hits give low values 1 | locus YER110C, hits give low values 0.982 | locus YER155C, strain BEM2, hits give low values 0.996 | locus YER167W, strain BCK2, hits give low values 1.02 | locus YGL078C, strain dbp3, hits give low values 0.995 | locus YGL086W, strain mad1, hits give low values 0.982 | locus YGL248W, strain PDE1, hits give low values 0.996 | locus YGR078C, strain PAC10, hits give low values 0.998 | locus YGR135W, strain pre9, hits give low values 0.973 | locus YGR252W, strain gcn5, hits give low values 0.961 | locus YHR030C, strain SLT2, hits give low values 1.01 | locus YHR079C, strain IRE1 (second series), hits give low values 0.989 | locus YHR094C, strain hxt1, hits give low values 0.993 | locus YHR129C, strain ARP1, hits give low values 1 | locus YHR200W, strain rpn10, hits give low values 0.989 | locus YIL066C, strain RNR3, hits give low values 1.02 | locus YIL073C, strain SPO22, hits give low values 1.04 | locus YIL125W, strain kgd1, hits give low values 0.987 | locus YIR030C, strain dcg1, hits give low values 1.01 | locus YJL095W, strain BCK1, hits give low values 1 | locus YJL134W, strain LCB3, hits give low values 1.01 | locus YJL168C, strain set2, hits give low values 0.987 | locus YJL187C, strain SWE1 (second series), hits give low values 1 | locus YJR043C, strain POL32, hits give low values 1.01 | locus YKL009W, strain mrt4, hits give low values 1.03 | locus YKL068W, hits give low values 0.991 | locus YKL085W, strain MDH1 (second series), hits give low values 0.999 | locus YKL085W, strain MDH1, hits give low values 0.999 | locus YKL190W, strain CNB1, hits give low values 1.01 | locus YKR001C, strain vps1, hits give low values 0.977 | locus YLR039C, strain RIC1, hits give low values 1.06 | locus YLR058C, strain SHM2, hits give low values 1.02 | locus YLR102C, strain apc9, hits give low values 0.994 | locus YLR262C, strain YPT6, hits give low values 1.07 | locus YLR268W, strain sec22, hits give low values 0.98 | locus YLR342W, strain FKS1 (second series), hits give low values 0.997 | locus YLR371W, strain rom2, hits give low values 0.994 | locus YLR418C, strain cdc73, hits give low values 0.982 | locus YML016C, strain PPZ1, hits give low values 1.01 | locus YML032C, strain rad52, hits give low values 0.982 | locus YML124C, strain tub3, hits give low values 0.979 | locus YMR078C, strain ctf18, hits give low values 0.987 | locus YMR223W, strain ubp8, hits give low values 0.988 | locus YMR307W, strain GAS1, hits give low values 1.04 | locus YNL067W, strain RPL9B, hits give low values 0.999 | locus YNL233W, strain BNI4, hits give low values 0.99 | locus YNL250W, strain rad50, hits give low values 1.01 | locus YNL271C, strain bni1, hits give low values 0.982 | locus YNL298W, strain CLA4, hits give low values 0.987 | locus YNL307C, strain MCK1, hits give low values 0.983 | locus YNR052C, strain pop2, hits give low values 0.982 | locus YOL012C, strain htz1 1.09 | locus YOL147C, strain pex11, hits give low values 0.994 | locus YOR061W, strain CKA2, hits give low values 1.03 | locus YOR069W, strain VPS5, hits give low values 1.01 | locus YOR136W, strain idh2, hits give low values 0.97 | locus YOR144C, strain elg1, hits give low values 0.985 | locus YOR184W, strain ser1, hits give low values 1.03 | locus YOR316C, strain cot1, hits give low values 0.99 | locus YPL241C, strain CIN2, hits give low values 1 | locus YPR119W, strain clb2, hits give low values 0.986 | locus YPR141C, strain kar3, hits give low values 0.994 | locus YPR163C, strain tif3, hits give low values 0.984 | locus YPR167C, strain met16, hits give low values 0.987 | strain wtn01, hits give low values 0.992
